Assay results taken from ChEMBL document CHEMBL1961873, “Compounds: GSK PKIS; Assays: Nanosyn kinase panel” (2012).

Experiments:
[1] = target: Protein kinase C gamma type (Homo sapiens) (UniProt P05129); conditions: at 1 µM;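 further: each value is an averaged percent inhibition of the enzyme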
[2] = target: T1, Protein kinase C iota type (Homo sapiens) (UniProt P41743); conditions: at 0.1 µM
T1 sequence (whole entry): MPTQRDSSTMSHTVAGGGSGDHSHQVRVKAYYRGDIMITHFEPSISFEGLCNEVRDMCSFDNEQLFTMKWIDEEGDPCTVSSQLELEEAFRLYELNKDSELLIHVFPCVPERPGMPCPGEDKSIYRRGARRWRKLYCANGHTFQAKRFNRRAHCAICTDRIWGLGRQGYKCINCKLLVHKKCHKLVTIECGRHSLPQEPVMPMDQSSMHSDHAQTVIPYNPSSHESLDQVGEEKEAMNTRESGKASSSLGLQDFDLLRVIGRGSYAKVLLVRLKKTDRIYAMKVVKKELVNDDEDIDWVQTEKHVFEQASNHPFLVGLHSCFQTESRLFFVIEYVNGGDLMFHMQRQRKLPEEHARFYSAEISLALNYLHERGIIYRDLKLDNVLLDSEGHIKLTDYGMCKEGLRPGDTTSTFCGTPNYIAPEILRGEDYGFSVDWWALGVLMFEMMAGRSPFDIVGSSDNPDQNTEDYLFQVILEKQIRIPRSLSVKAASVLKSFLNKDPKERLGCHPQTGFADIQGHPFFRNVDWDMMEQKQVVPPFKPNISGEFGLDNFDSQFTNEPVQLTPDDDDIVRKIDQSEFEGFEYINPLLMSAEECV

[3] = target: T1, Protein kinase C iota type (Homo sapiens); conditions: at 1 µM
[4] = target: Protein kinase C theta type (Homo sapiens) (UniProt Q04759); conditions: at 0.1 µM
Protein kinase C theta type (Homo sapiens), sequence (Q04759 whole entry, looked up): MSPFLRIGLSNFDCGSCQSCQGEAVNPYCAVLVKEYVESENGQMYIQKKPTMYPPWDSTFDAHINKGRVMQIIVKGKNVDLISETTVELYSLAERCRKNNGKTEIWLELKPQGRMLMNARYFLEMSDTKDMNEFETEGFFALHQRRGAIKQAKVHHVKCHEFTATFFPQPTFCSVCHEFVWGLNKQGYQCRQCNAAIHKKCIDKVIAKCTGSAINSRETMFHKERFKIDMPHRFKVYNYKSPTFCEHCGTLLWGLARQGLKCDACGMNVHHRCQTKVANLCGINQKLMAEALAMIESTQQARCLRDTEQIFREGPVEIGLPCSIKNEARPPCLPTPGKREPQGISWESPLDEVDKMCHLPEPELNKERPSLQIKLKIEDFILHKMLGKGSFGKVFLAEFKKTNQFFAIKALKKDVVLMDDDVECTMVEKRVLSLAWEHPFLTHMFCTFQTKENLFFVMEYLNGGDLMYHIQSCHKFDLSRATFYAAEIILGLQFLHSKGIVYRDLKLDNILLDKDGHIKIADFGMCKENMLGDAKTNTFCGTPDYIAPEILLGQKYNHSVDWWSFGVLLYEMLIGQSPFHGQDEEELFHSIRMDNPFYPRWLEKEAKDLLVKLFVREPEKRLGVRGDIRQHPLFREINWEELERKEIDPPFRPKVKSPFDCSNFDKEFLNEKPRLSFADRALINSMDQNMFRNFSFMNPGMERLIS

[5] = target: Protein kinase C theta type (Homo sapiens) (UniProt Q04759); conditions: at 1 µM
[6] = target: Protein kinase C beta type (Homo sapiens) (UniProt P05771); conditions: at 0.1 µM
Protein kinase C beta type (Homo sapiens), sequence (P05771 2-671 limits assumed): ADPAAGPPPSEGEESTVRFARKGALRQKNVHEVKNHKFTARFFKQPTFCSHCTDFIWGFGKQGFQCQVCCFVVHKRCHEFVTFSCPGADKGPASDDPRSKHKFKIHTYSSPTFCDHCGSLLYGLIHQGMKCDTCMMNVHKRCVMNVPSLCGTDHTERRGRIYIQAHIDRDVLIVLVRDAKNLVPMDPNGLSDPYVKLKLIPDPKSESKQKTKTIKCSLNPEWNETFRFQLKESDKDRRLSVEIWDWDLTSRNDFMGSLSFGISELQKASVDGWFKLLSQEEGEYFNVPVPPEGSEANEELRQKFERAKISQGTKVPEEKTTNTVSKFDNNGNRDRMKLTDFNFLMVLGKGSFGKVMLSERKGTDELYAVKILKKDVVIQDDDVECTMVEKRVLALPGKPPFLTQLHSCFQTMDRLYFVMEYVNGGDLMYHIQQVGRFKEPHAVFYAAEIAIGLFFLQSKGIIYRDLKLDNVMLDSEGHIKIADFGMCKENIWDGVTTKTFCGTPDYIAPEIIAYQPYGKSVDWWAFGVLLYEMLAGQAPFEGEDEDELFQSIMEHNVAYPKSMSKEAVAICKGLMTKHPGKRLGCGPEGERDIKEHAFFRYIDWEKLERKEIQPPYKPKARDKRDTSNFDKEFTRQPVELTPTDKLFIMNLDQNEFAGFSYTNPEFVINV

[7] = target: Protein kinase C beta type (Homo sapiens) (UniProt P05771); conditions: at 1 µM
[8] = target: T2, Serine/threonine-protein kinase D1 (Homo sapiens) (UniProt Q15139); conditions: at 0.1 µM
T2 sequence (whole entry): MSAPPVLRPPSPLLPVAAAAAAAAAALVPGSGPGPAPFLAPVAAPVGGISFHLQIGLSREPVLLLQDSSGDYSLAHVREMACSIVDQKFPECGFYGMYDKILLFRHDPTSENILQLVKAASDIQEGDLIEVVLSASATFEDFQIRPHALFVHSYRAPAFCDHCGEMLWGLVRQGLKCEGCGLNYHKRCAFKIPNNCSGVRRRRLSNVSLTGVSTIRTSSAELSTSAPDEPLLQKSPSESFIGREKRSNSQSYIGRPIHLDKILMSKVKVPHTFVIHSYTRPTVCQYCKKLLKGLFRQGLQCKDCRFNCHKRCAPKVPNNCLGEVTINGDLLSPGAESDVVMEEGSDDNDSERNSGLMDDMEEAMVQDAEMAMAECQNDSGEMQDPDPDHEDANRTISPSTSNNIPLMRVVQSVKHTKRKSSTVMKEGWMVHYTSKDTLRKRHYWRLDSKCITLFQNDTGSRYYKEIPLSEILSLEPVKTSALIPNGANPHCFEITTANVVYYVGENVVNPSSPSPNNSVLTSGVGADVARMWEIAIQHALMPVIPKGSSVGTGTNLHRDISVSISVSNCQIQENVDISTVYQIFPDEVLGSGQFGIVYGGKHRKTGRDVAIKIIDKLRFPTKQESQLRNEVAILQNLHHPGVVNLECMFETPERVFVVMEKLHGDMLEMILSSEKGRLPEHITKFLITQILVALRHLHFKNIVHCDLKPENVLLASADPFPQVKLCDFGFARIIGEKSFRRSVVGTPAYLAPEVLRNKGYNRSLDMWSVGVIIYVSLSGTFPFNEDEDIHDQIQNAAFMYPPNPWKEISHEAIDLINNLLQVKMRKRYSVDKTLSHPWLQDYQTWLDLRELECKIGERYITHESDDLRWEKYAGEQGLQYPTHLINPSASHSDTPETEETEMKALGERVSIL

[9] = target: T2, Serine/threonine-protein kinase D1 (Homo sapiens); conditions: at 1 µM
[10] = target: T3, Serine/threonine-protein kinase D2 (Homo sapiens) (UniProt Q9BZL6); conditions: at 0.1 µM
T3 sequence (whole entry): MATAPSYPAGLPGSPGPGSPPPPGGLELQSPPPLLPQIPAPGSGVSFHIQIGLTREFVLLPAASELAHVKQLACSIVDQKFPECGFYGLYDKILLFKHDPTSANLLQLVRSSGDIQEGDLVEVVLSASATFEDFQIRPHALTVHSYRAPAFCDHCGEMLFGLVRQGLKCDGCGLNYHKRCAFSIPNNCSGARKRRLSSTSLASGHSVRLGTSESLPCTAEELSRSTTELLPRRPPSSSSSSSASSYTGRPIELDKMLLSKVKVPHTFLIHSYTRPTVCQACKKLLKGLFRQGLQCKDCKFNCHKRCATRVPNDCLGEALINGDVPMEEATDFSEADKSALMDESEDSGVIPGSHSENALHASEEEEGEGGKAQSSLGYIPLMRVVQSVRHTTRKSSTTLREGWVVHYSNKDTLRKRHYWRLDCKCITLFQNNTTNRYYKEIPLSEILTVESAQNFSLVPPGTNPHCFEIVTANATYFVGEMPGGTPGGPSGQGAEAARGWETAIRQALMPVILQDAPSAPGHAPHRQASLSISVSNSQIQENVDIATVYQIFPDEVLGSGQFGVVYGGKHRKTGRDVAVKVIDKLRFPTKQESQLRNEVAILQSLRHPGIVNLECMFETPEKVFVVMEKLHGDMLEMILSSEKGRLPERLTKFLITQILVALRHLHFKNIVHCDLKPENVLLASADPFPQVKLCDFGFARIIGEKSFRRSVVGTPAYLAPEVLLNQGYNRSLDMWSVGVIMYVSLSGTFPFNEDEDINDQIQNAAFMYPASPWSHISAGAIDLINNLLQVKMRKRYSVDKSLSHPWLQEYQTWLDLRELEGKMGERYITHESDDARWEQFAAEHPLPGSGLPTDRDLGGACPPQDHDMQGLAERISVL

[11] = target: T3, Serine/threonine-protein kinase D2 (Homo sapiens); conditions: at 1 µM
[12] = target: T4, Serine/threonine-protein kinase D3 (Homo sapiens) (UniProt O94806); conditions: at 0.1 µM
T4 sequence (whole entry): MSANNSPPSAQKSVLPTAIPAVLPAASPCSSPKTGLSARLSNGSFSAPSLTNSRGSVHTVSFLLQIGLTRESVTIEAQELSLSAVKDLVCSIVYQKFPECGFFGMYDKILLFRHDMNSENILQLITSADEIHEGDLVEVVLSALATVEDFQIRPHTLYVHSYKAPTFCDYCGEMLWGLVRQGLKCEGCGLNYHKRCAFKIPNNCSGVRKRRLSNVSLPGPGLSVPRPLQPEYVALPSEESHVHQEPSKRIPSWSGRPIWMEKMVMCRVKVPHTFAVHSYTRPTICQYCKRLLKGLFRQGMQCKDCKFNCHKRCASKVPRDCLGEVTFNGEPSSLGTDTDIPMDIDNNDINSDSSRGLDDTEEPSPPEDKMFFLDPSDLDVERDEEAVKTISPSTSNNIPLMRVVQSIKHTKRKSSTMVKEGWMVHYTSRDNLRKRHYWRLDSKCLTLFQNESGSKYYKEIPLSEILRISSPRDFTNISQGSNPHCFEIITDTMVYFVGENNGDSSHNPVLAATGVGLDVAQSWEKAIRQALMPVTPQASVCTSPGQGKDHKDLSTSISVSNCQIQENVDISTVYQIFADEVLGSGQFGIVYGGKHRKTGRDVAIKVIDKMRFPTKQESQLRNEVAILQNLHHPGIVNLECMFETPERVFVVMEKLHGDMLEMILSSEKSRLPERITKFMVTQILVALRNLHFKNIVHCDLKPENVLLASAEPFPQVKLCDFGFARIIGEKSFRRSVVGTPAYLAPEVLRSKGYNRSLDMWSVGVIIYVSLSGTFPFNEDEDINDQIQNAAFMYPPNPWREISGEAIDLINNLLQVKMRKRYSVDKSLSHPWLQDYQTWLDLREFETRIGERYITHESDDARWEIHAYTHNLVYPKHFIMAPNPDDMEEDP

[13] = target: T4, Serine/threonine-protein kinase D3 (Homo sapiens); conditions: at 1 µM
[14] = target: T5, cGMP-dependent protein kinase 1 (Homo sapiens) (UniProt Q13976); conditions: at 0.1 µM
T5 sequence (whole entry): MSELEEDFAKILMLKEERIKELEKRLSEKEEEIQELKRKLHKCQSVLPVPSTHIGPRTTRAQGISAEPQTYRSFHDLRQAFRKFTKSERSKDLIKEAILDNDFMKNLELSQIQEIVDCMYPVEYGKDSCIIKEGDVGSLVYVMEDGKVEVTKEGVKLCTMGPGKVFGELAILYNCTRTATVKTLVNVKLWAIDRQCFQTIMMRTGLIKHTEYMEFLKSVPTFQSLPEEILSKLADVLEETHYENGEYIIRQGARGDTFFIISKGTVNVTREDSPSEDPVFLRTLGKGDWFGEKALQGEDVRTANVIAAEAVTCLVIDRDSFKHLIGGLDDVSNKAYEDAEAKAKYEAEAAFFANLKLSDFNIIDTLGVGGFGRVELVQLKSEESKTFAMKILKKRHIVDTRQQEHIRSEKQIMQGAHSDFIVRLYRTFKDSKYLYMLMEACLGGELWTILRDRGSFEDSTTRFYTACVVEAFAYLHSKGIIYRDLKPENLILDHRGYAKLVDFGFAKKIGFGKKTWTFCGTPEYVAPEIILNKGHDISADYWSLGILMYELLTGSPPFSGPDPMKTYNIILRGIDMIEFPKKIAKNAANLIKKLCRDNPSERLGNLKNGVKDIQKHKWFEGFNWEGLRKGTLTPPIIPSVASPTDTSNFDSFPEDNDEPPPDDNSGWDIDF

[15] = target: T5, cGMP-dependent protein kinase 1 (Homo sapiens); conditions: at 1 µM
[16] = target: T6, cGMP-dependent protein kinase 2 (Homo sapiens) (UniProt Q13237); conditions: at 0.1 µM
T6 sequence (whole entry): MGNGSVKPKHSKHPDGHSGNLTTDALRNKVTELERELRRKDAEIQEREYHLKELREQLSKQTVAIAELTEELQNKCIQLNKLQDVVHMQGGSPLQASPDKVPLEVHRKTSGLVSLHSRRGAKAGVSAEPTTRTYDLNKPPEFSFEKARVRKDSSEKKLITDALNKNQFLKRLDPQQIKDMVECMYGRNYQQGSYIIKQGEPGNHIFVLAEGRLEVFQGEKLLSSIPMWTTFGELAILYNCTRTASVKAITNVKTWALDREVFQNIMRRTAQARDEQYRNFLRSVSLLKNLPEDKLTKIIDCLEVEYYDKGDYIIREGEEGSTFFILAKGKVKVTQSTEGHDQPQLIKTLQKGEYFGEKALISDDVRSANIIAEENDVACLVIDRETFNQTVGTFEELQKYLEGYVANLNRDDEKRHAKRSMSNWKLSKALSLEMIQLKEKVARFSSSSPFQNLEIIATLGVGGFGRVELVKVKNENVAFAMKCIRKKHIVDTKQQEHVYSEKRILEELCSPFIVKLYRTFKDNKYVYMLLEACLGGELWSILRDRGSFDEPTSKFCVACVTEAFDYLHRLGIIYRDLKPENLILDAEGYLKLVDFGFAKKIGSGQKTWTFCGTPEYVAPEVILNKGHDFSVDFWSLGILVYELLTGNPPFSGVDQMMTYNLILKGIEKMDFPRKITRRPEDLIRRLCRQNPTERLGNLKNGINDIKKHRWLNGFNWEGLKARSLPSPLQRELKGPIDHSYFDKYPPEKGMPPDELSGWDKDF

[17] = target: T6, cGMP-dependent protein kinase 2 (Homo sapiens); conditions: at 1 µM
[18] = target: T7, cAMP-dependent protein kinase catalytic subunit PRKX (Homo sapiens) (UniProt P51817); conditions: at 0.1 µM
T7 sequence (whole entry): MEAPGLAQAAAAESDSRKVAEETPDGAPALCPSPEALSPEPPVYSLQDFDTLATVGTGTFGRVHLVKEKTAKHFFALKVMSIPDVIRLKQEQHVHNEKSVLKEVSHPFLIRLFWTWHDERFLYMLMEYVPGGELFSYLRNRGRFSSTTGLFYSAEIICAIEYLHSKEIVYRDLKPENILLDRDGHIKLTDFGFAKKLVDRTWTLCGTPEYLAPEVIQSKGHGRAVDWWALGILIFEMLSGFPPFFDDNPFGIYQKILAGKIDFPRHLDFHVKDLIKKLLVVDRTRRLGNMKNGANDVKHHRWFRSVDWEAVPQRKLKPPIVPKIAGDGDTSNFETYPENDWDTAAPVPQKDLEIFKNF

[19] = target: T7, cAMP-dependent protein kinase catalytic subunit PRKX (Homo sapiens); conditions: at 1 µM
[20] = target: Rho-associated protein kinase 1 (Homo sapiens) (UniProt Q13464); conditions: at 0.1 µM;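 further: values are mean percent inhibition of ROCK1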
Rho-associated protein kinase 1 (Homo sapiens), sequence (Q13464 2-1354 limits assumed): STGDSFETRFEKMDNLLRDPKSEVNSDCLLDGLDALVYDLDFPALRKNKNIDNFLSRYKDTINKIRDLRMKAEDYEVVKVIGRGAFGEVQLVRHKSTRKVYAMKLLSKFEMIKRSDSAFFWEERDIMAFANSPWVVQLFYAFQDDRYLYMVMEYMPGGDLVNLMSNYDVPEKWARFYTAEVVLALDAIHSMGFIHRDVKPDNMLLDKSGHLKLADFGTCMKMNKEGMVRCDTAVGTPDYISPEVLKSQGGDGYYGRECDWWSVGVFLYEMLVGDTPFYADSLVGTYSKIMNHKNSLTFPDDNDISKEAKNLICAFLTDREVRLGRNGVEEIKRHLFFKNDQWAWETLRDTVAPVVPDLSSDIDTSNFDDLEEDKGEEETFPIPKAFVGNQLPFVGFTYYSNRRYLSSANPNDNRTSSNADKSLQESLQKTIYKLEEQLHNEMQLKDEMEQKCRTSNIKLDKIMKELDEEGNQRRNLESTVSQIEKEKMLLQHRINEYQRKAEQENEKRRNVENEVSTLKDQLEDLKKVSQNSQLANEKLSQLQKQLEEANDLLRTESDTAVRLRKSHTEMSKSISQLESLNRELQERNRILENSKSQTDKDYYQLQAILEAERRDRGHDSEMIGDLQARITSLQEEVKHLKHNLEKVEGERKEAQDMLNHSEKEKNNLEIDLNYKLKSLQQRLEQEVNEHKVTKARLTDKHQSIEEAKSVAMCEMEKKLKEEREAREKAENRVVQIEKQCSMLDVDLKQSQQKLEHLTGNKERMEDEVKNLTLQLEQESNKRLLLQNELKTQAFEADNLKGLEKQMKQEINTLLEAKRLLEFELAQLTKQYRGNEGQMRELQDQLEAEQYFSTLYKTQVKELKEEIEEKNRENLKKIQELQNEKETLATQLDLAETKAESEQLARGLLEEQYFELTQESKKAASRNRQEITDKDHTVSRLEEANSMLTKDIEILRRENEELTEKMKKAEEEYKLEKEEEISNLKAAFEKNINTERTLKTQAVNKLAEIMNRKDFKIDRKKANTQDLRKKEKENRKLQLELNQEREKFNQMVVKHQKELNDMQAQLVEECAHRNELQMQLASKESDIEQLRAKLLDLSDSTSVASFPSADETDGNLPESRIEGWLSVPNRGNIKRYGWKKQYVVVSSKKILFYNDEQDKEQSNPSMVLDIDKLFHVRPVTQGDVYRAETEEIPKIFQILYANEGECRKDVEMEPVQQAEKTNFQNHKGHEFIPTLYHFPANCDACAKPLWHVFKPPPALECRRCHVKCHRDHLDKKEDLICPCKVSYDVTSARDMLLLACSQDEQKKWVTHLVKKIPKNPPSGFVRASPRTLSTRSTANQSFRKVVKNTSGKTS

Row | Compound | inhibition [1] [%] | inhibition [2] [%] | inhibition [3] [%] | inhibition [4] [%] | inhibition [5] [%] | inhibition [6] [%] | inhibition [7] [%] | inhibition [8] [%] | inhibition [9] [%] | inhibition [10] [%] | inhibition [11] [%] | inhibition [12] [%] | inhibition [13] [%] | inhibition [14] [%] | inhibition [15] [%] | inhibition [16] [%] | inhibition [17] [%] | inhibition [18] [%] | inhibition [19] [%] | inhibition [20] [%]
1 | COC(=O)Nc1nc2cc(Oc3ccc(NC(=O)Nc4ccccc4)cc3)ccc2[nH]1 | 4.89 | -0.48 | -0.69 | 1.38 | 2.87 | 0.28 | 0.72 | 2.86 | 3.15 | 2.3 | 2.45 | 2.48 | 2.79 | 0.72 | 2.97 | 1.5 | 1.55 | 2.09 | 3.93 | 2.24
2 | CN(C)CCNC(=O)Nc1ccc(N(C)c2ccnc(Nc3ccc(CS(C)(=O)=O)cc3)n2)cc1 | 3.46 | 1.77 | 4.15 | 2.29 | 2.96 | 0.79 | 0.59 | 3.85 | 7.28 | 3.75 | 6.51 | 4.97 | 5.75 | 3.82 | 4.38 | 1.71 | 3.5 | 0.73 | 0.09 | 3.43
